The values that follow come from PMC10668032, “Altered binding affinity of SIX1-Q177R correlates with enhanced WNT5A and WNT pathway effector expression in Wilms tumor”.

In all, about 33,000 sequences were measured (“e-score”: median about -0.053, highest 2% from about 0.38 on). The entries come from a sample that favours the highest values as a whole.

The target in the experiment is T1, SIX1 homeodomain (reference allele) (human, UniProt Q15475 108-198).
T1 sequence: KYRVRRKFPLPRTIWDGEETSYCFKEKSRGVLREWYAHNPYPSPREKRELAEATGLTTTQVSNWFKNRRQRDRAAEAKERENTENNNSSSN
In words: universal protein binding microarray; Universal all-10-mer PBM (8x60K, AMADID 030236), 300 nM GST-tagged protein, Alexa Fluor 488 anti-GST; buffer, salt, pH and temperature not stated (as in Berger); high values mean tight binding. Particulars: protein: ivt; tags: N-terminal GST; dsDNA, one strand shown. The procedure, abridged:
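Duplicate protein binding microarrays (universal 'all 10-mer', 8×60K format) were incubated with GST-tagged homeodomains at 300 nM final concentration. Binding was quantified as 8-mer E-scores with the Universal PBM Analysis Suite.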
In the case of ATCATCAG, the binding signal worked out at 0.154 ± 0.0285 E-score. AGATACAA: the binding signal is 0.168 ± 0.0186 E-score. For TATCTTCA the value was 0.251 ± 0.0591 E-score. Regarding GATCAAAC, the binding signal is 0.193 ± 0.0111 E-score.

For AAGAGTAT, the binding signal stood at 0.277 ± 0.117 E-score. To TCTCATAA belongs 0.161 ± 0.0418 E-score; to GACAGATC, 0.286 ± 0.0143 E-score; to AATCCGGA, 0.276 ± 0.0325 E-score.

Take TATGATAA: the binding signal was 0.17 ± 0.026 E-score. For AGACGATC, the binding signal was determined as 0.285 ± 0.0103 E-score. As to GAGACGCC, the binding signal was found to be 0.155 ± 0.0256 E-score. To TATATGGA belongs 0.207 ± 0.0193 E-score; to CGATCCTC, 0.333 ± 0.00326 E-score. For CCTATACG the value was 0.153 ± 0.0436 E-score; for CATGGTGA, 0.225 ± 0.035 E-score. Consider CCCCGCAC, for which the binding signal stood at 0.189 ± 0.188 E-score. For CATCTATA, the binding signal was found to be 0.251 ± 0.034 E-score. For ATACGATG the value was 0.277 ± 0.0162 E-score; for CCGATAGG, 0.348 ± 0.0522 E-score.

As to TGGGATAA, the binding signal was 0.176 ± 0.0405 E-score. To ATCTCCCG belongs 0.222 ± 0.0116 E-score; to AGATCATC, 0.344 ± 0.0462 E-score; to CGATCGGC, 0.1802 ± 0.00119 E-score. With ATATACAA, the binding signal came to 0.27 ± 0.0205 E-score. For ACACCATC the value was 0.312 ± 0.0186 E-score; for TATCAGCA, 0.327 ± 0.0344 E-score; for GGCGTATA, 0.179 ± 0.0032 E-score. With AACCTATC, the binding signal turned out to be 0.246 ± 0.0031 E-score. As to GAAGGATC, the binding signal was 0.39 ± 0.012 E-score. For GCGCGATA the value was 0.379 ± 0.0395 E-score; for ATATGGAT, 0.371 ± 0.00838 E-score.

Take AGATATCA: the binding signal came to 0.451 ± 0.0439 E-score. As for AGCTGATC, the binding signal was determined as 0.3159 ± 0.00281 E-score. For GATATGAC the value was 0.357 ± 0.048 E-score; for CCCGATCC, 0.366 ± 0.0566 E-score; for AATATCGC, 0.299 ± 0.0725 E-score.

Regarding CGTCTAAG, the binding signal was determined as 0.193 ± 0.0194 E-score. To GTATCACA belongs 0.476 ± 0.00651 E-score; to CGATACGC, 0.434 ± 0.00646 E-score. To CCGCCATA belongs 0.209 ± 0.0131 E-score.

For ATTATATG, the binding signal came to 0.182 ± 0.0439 E-score. To CGATACAG belongs 0.313 ± 0.044 E-score; to CGATATCC, 0.476 ± 0.0109 E-score; to ATCACATG, 0.269 ± 0.0277 E-score. For ATCACTAC, the binding signal is 0.287 ± 0.0143 E-score. For ATCAGATC, the binding signal was found to be 0.394 ± 0.0295 E-score.

In the case of GCTGTATA, the binding signal was determined as 0.232 ± 0.0591 E-score.

Turning to AGGGCGAT, the binding signal is 0.284 ± 0.0121 E-score. To ATATAACG belongs 0.2329 ± 0.00214 E-score; to ATATTCAG, 0.164 ± 0.0437 E-score; to GTATTCCA, 0.202 ± 0.0137 E-score. Turning to AGTGTATC, the binding signal is 0.43 ± 0.00296 E-score.

On to AATATGGA, for which the binding signal is 0.158 ± 0.0544 E-score.

AGATCAGC: the binding signal turned out to be 0.273 ± 0.00331 E-score. For CGGTACTC, the binding signal came to 0.176 ± 0.0493 E-score. To GATCCGGA belongs 0.405 ± 0.0443 E-score. For TATCTCCA the value was 0.282 ± 0.0362 E-score; for TCGCGACA, 0.193 ± 0.0437 E-score; for ATCATATC, 0.425 ± 0.033 E-score. For CATCCGAC the value was 0.209 ± 0.0838 E-score; for AGATCCTC, 0.329 ± 0.0109 E-score.

As to ATGCGATC, the binding signal came out at 0.309 ± 0.0257 E-score. To ACAGATAG belongs 0.208 ± 0.0152 E-score; to CTTCGATC, 0.152 ± 0.112 E-score. Take ATCGGCGA: the binding signal is 0.263 ± 0.0285 E-score. For ATCCGCTG, the binding signal was found to be 0.305 ± 0.0121 E-score. To ATGCAATA belongs 0.192 ± 0.0352 E-score. For GAAATACC the value was 0.1851 ± 0.00123 E-score. For CATTATCC the value was 0.326 ± 0.00937 E-score.

On to GGGAAACC, for which the binding signal is 0.162 ± 0.106 E-score.

Take AGATATAC: the binding signal came to 0.38 ± 0.0393 E-score. For ATATCGAG the value was 0.335 ± 0.0302 E-score; for AATATCAC, 0.38 ± 0.0781 E-score. For GACACCTA, the binding signal turned out to be 0.3565 ± 0.0024 E-score. To AAAAGTAT belongs 0.204 ± 0.154 E-score. ATCGGGTC: the binding signal amounted to 0.285 ± 0.0351 E-score. Take AATACTGT: the binding signal worked out at 0.183 ± 0.00786 E-score.

For GAGATCAA, the binding signal came out at 0.31 ± 0.0391 E-score. To CGTATCGA belongs 0.3978 ± 0.00377 E-score; to ATACTGCG, 0.185 ± 0.0499 E-score; to ATACAGGG, 0.295 ± 0.0454 E-score. To CACGATCC belongs 0.342 ± 0.0744 E-score; to ATCCCGCC, 0.27 ± 0.00284 E-score.

Consider TGTATTAA, for which the binding signal came to 0.275 ± 0.027 E-score. In the case of ATCCGGGG, the binding signal came to 0.418 ± 0.0155 E-score. For AATACACC the value was 0.336 ± 0.00415 E-score; for GACACCGA, 0.383 ± 0.0167 E-score. To GATACTGC belongs 0.44524 ± 0.000438 E-score; to GGATGGTA, 0.214 ± 0.0386 E-score. As for TAGATCCA, the binding signal turned out to be 0.227 ± 0.0321 E-score. To GAATATCC belongs 0.276 ± 0.0527 E-score; to CGGTATCC, 0.451 ± 0.0218 E-score. For TACACGGA the value was 0.173 ± 0.0418 E-score; for CCGGCGGA, 0.24 ± 0.0642 E-score.

As to AGCTATAC, the binding signal turned out to be 0.235 ± 0.02 E-score.

GGATGAGA: the binding signal was 0.212 ± 0.0038 E-score. To ATACTCAG belongs 0.35 ± 0.0154 E-score. To GCTCATCC belongs 0.219 ± 0.00236 E-score.

CTTATACC: the binding signal was 0.275 ± 0.0521 E-score. To ATACACAG belongs 0.289 ± 0.0145 E-score. For CCGTCTAC the value was 0.171 ± 0.0578 E-score; for ACGCGATA, 0.316 ± 0.0166 E-score. To ATTAAACC belongs 0.174 ± 0.0609 E-score. With GATGATGA, the binding signal was 0.189 ± 0.0213 E-score. For GAGATCTA the value was 0.172 ± 0.0177 E-score. On to ACACCACA, for which the binding signal was found to be 0.328 ± 0.0113 E-score. To GGTGGATA belongs 0.362 E-score. As for GATCTCCC, the binding signal worked out at 0.361 ± 0.00166 E-score. For ATACCCTA the value was 0.452 ± 0.00588 E-score; for TATCACCA, 0.42 ± 0.031 E-score. GGAGGATA: the binding signal is 0.387 ± 0.0115 E-score. For the sequence CTATCGAA, the binding signal is 0.228 ± 0.0495 E-score. For CGGGTATA the value was 0.365 ± 0.00269 E-score; for GGATCCGA, 0.376 ± 0.0683 E-score. To CGGTATTC belongs 0.319 ± 0.00856 E-score; to ATCATTTC, 0.1962 ± 0.00187 E-score; to AGATACCG, 0.37 ± 0.00507 E-score. For GCAGATAC the value was 0.3749 ± 0.000573 E-score; for ATCCCTAC, 0.307 ± 0.0295 E-score; for GATTAGAA, 0.184 ± 0.0514 E-score. In the case of GTATATCA, the binding signal is 0.429 ± 0.0166 E-score.

In the case of GCAGATCA, the binding signal stood at 0.369 ± 0.0161 E-score. To ATAACATC belongs 0.165 ± 0.0558 E-score; to GATCCACC, 0.394 ± 0.0435 E-score; to CGGATCTC, 0.342 ± 0.0442 E-score. To CCCTCTCA belongs 0.17 ± 0.048 E-score; to TATGGGGA, 0.232 ± 0.0667 E-score; to CCTGTATC, 0.365 ± 0.02 E-score. To ACTTGATA belongs 0.374 ± 0.0379 E-score; to ATAGAGGA, 0.153 ± 0.03 E-score; to ATGATACC, 0.4885 ± 0.000523 E-score. Turning to GCATCGGA, the binding signal was found to be 0.161 ± 0.101 E-score. To AGACGTAT belongs 0.319 ± 0.0844 E-score. For CTTTGATA the value was 0.331 ± 0.0715 E-score; for AACGATAG, 0.175 ± 0.0167 E-score. Regarding TACTGCTA, the binding signal is 0.189 ± 0.0325 E-score. As for ACCCTATC, the binding signal was determined as 0.346 ± 0.0051 E-score.

CGTTATAC: the binding signal is 0.204 ± 0.0355 E-score.

Take TAAGTATA: the binding signal worked out at 0.218 ± 0.0666 E-score.

On to ACACCGAC, for which the binding signal stood at 0.256 ± 0.0314 E-score. To ATCCCGTA belongs 0.342 ± 0.0301 E-score.

Regarding TGATCCAA, the binding signal amounted to 0.324 ± 0.0147 E-score.

Take GGTGTAGA: the binding signal was determined as 0.317 ± 0.04 E-score. To ATCTGTCA belongs 0.208 ± 0.00539 E-score; to CCGTATTC, 0.177 ± 0.00726 E-score; to GTATTGAA, 0.213 ± 0.0401 E-score. To GGGATACC belongs 0.455 ± 0.0274 E-score; to TACTGACA, 0.182 ± 0.0373 E-score; to ATATCCTG, 0.394 ± 0.0206 E-score. To ATCGTATC belongs 0.441 ± 0.0183 E-score.

Regarding ACTATATA, the binding signal came out at 0.247 ± 0.0141 E-score.

Consider AGATCACA, for which the binding signal worked out at 0.255 ± 0.00822 E-score.

On to GGGGTAGA, for which the binding signal turned out to be 0.158 ± 0.0407 E-score. To TGGTATAA belongs 0.287 ± 0.0507 E-score; to CAACACCA, 0.282 ± 0.0199 E-score. For CAACACCC the value was 0.24 ± 0.00973 E-score; for GCTGATAC, 0.459 ± 0.00926 E-score; for CACGGATA, 0.397 ± 0.0101 E-score. For CCGTAATA the value was 0.205 ± 0.0335 E-score.

As to CTATACTC, the binding signal turned out to be 0.243 ± 0.0735 E-score. For CGGTGTCC the value was 0.352 ± 0.0179 E-score; for GGATATTA, 0.355 ± 0.0417 E-score. For GATACACA the value was 0.3539 ± 0.00325 E-score. Regarding AGGTATTG, the binding signal was found to be 0.29 ± 0.0429 E-score. To ATGATCTC belongs 0.327 ± 0.0416 E-score. For ATCTGATA the value was 0.446 ± 0.0144 E-score; for ATAATACC, 0.421 ± 0.0503 E-score. For ATGGTCTC the value was 0.153 ± 0.0473 E-score. With GACGGATC, the binding signal came out at 0.358 ± 0.041 E-score. To GATATCCA belongs 0.452 ± 0.0127 E-score; to GCACGATA, 0.325 ± 0.00783 E-score. To ATAGTAGC belongs 0.187 ± 0.0294 E-score.
